This is part of a sample that, as a whole, favours compounds with a hit. Of some 79,000 tested, about 15% had one in any assay. Cut-off read from the data, not from the text of the source: active = growth inhibition above about 70%; inactive = the rest. Where a SMILES comes first, the peptide text is derived from it. [ ]: non-standard residue; d: D form. The star is where a group is joined. Cbz = O=C(OCc1ccccc1)*; Nva = CCC[CH](N)C(=O)O
Assays:
[1] = NCI Yeast Anticancer Drug Screen. Data for the rad50 strain (AID 155);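 note: 0% = growth of vehicle-only cultures of the same strain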; details: S. cerevisiae rad50 strain growth inhibition; at 50.0 µM; stronger effect = higher value
Outline: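 Yeast carrying a defined DNA repair defect were exposed to test compounds, and growth was compared with vehicle-treated controls to give percent inhibition.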

[2] = NCI Yeast Anticancer Drug Screen. Data for the mec2-1 strain (AID 157); details: S. cerevisiae mec2-1 strain, at 50.0 µM, stronger effect = higher value
Outline: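 Each compound was tested on mec2-1 yeast, a strain altered in DNA damage repair or cell cycle control. Growth inhibition is reported relative to vehicle.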

[3] = NCI Yeast Anticancer Drug Screen. Data for the sgs1 mgt1 strain (AID 161);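 note: 0% = growth of cultures given vehicle only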; details: S. cerevisiae sgs1 mgt1 strain, at 50.0 µM, stronger effect = higher value
Outline: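 Mutant yeast exposed to compound; growth scored against vehicle-only wells.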

[4] = NCI Yeast Anticancer Drug Screen. Data for the cln2 rad14 strain (AID 165);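 note: 0% = growth equal to vehicle treated cultures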; details: S. cerevisiae cln2 rad14 strain, at 50.0 µM, stronger effect = higher value
Outline: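 Test compounds were added to cln2 rad14 yeast cultures; inhibition of growth was then determined by comparison with vehicle treatment.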

[5] = NCI Yeast Anticancer Drug Screen. Data for the bub3 strain (AID 167); details: S. cerevisiae bub3 mutant strain, at 50.0 µM, stronger effect = higher value
Outline: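 Compounds were applied to a genetically altered yeast strain carrying a cell-cycle control defect. Growth inhibition was scored against vehicle-treated controls.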

[6] = NCI Yeast Anticancer Drug Screen. Data for the mlh1 rad18 strain (AID 175); details: S. cerevisiae mlh1 rad18 strain growth inhibition; at 50.0 µM; stronger effect = higher value
Outline: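 Inhibition values reflect reduced growth of mutant yeast versus vehicle-treated controls following compound exposure; the mutations affect DNA damage repair.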

Measured: growth inhibition

OCCn1nnc2ccccc21
inactive: [1] -0.55% | [2] -2% | [3] -4.35% | [4] 5.35% | [5] 1.7% | [6] -3.7%

O=C(CC1=NC2NN(c3ccccc3)C(=O)C2=C1CC(=O)c1ccc(F)cc1)c1ccc(F)cc1 (configuration not stated)
inactive: [1] 40.2% | [2] 20.6% | [3] 23.2% | [4] 13.1% | [5] 5.65% | [6] 38.9%

O=C(O)COc1c(Cl)cc(Cl)cc1Cl
inactive: [1] -34.7% | [2] -37% | [3] -29.6% | [4] -15.4% | [5] -39.9% | [6] -31.6%

O=C(ON=C1c2ccccc2C(Br)C(Br)c2ccccc21)c1ccccc1 (configuration not stated)
inactive: [1] 38% | [2] 16.9% | [3] 35.7% | [4] 17.6% | [5] 49% | [6] 30.6%

CC(NC(=O)C(C)(C)C)c1ccc2c(c1)OCCO2 (configuration not stated)
inactive: [1] -4.45% | [2] -11.3% | [3] 6.6% | [4] -3.7% | [5] 4.3% | [6] 2.85%

CCOC(=O)C(C(=O)OCC)=C1N[C@H](C(=O)OCC)CS1
inactive: [1] -0.8% | [2] -17.5% | [3] -15.8% | [4] 13% | [5] -6.7% | [6] -22.8%

O=S(=O)(O)C1CC2C(c3ccccc31)N1ON2O1 (configuration not stated)
inactive: [1] 54.8% | [2] -2.05% | [3] 10.3% | [4] 3.75% | [5] -14.7% | [6] -0.95%

CCN(CC)CCCC(C)n1c(-c2ccc(OC)cc2)nc2cc(Cl)ccc21 (configuration not stated)
inactive: [1] -0.65% | [2] 8.5% | [3] 26.9% | [4] 10.1% | [5] 6.55% | [6] 4.6%

CCCCCCC(=O)N1CC(C)OC(C)C1 (configuration not stated)
inactive: [1] 0.6% | [2] -6.4% | [3] 2.4% | [4] 0.1% | [5] -14.7% | [6] 4.8%

CC(C)CCCC(C)CCCl (configuration not stated)
inactive: [1] 3.85% | [2] -1.1% | [3] -5.85% | [4] 1.95% | [5] 3.2% | [6] -0.2%

Cc1cccc(NC(=O)Oc2ccc(Cl)cc2C(=O)c2ccccc2)c1
inactive: [1] 30.4% | [2] 10.7% | [3] 35.4% | [4] 29.9% | [5] 34.4% | [6] 26.2%

CCC(=O)Oc1ccccc1OC(=O)CC
inactive: [1] 35.9% | [2] 18.3% | [3] 21% | [4] 11.6% | [5] 1.9% | [6] 45.2%

CCOC(=O)c1ccc(NC(=S)N(CCC#N)C2CCCCC2)cc1
inactive: [1] 33.4% | [2] 7.2% | [3] 62.5% | [4] 27.1% | [5] 48.4% | [6] 30.9%

CN1N=Nc2ccccc2C1(O)c1ccccc1 (configuration not stated)
inactive: [1] 8.7% | [2] -3.05% | [3] 0.25% | [4] -18.6% | [5] -11.9% | [6] 6.9%

CCSCCC(C)(N)C(=O)O (configuration not stated)
inactive: [1] -7.35% | [2] -8.85% | [3] -12.3% | [4] -38.7% | [5] 2.3% | [6] -3.7%

CC(C)(C#N)CCCS(C)(=O)=O
inactive: [1] -7.75% | [2] -4.35% | [3] -4% | [4] -9.25% | [5] -12.6% | [6] -2.65%

CCCCOc1ccc(N)cn1
inactive: [1] -5.05% | [2] -4.85% | [3] 6.15% | [4] -16.4% | [5] 32.7% | [6] -5.45%

Nc1ncnc2nc(I)[nH]c12
inactive: [1] -1.45% | [2] 1.25% | [3] -4.55% | [4] -6.75% | [5] 26.7% | [6] 7.3%

CNC(=O)n1cnc2ccccc21
inactive: [1] 33.2% | [2] 30.4% | [3] 37% | [4] 13.1% | [5] 60% | [6] 25.3%

O=C1OC(/C=C/c2ccccc2)=NC/1=C\c1ccccc1O
inactive: [1] 16.1% | [2] 8.6% | [3] 20% | [4] 23.4% | [5] 0.7% | [6] 6.6%

CC12C3CC4C5CC(C(C53)[C@@H]1NCc1ccccc1)C42 (some centres not stated)
inactive: [1] 44.8% | [2] 6.8% | [3] 19.2% | [4] 35.4% | [5] 32.9% | [6] 21.9%

O=S(=O)(O)c1cc(O)c(N=NC2S(=O)(=O)OCCOS2(=O)=O)c2ccccc12
inactive: [1] 7.45% | [2] 2.7% | [3] 31.2% | [4] -9.2% | [5] 16.8% | [6] -4.05%

C#CCOC(=O)c1ccccc1O
inactive: [1] 15.2% | [2] 2.8% | [3] 17.4% | [4] 13.4% | [5] 16.9% | [6] 12.2%

CC(C)(C)C(C(N)=O)C(C)(C)C
inactive: [1] 4.4% | [2] 2.6% | [3] -6.1% | [4] 14.4% | [5] 10.8% | [6] -19.6%

CCOC(=O)c1ccc(NC(=O)Nc2ccc(OC)c([N+](=O)[O-])c2)cc1
inactive: [1] -5.9% | [2] -3.6% | [3] 12.5% | [4] -15.7% | [5] 17.8% | [6] -5.2%

CCC(C)C(NN)C(=O)O (configuration not stated)
inactive: [1] 0.7% | [2] -5.55% | [3] -22.4% | [4] -24.6% | [5] 0% | [6] -37.3%

COC(=O)CC1(C(=O)OC)Oc2ccc(Br)cc2C(=O)N1c1cccc(Cl)c1Cl (configuration not stated)
inactive: [1] 52.4% | [2] 13.8% | [3] 46.5% | [4] 40.6% | [5] 52.9% | [6] 54.1%

O=C(O)CNS(=O)(=O)c1ccccc1
inactive: [1] -43.5% | [2] -7.7% | [3] -23.1% | [4] -24.6% | [5] -0.8% | [6] 6%

NC(Cc1cccc2ccccc12)C(=O)O (configuration not stated)
inactive: [1] 14.3% | [2] -1.2% | [3] 10.4% | [4] -48.1% | [5] -7.3% | [6] 5.5%

O=C(c1ccc(Cl)c(Cl)c1)C(CS(=O)(=O)O)CS(=O)(=O)O (tested in a mixture with another compound)
inactive: [1] -1.55% | [2] 0.4% | [3] -0.8% | [4] -4.45% | [5] -4.8% | [6] 12.3%

COC(=O)c1ccc(C(=O)OC)c(N)c1
inactive: [1] 0.95% | [2] 5.4% | [3] -1.85% | [4] -33% | [5] 3.95% | [6] 0.5%

CCCC(NC(=O)OCc1ccccc1)C(=O)NC(CCSC)C(N)=O (configuration not stated) (Cbz-[Nva]-Met-NH2; configuration not given here)
inactive: [1] 28.2% | [2] -5.35% | [3] -5.95% | [4] 5.6% | [5] -4.6% | [6] -27.9%

CCCCCCCCCCCCCCCCCCC(CO)CO
inactive: [1] -22.4% | [2] -20.6% | [3] -8.65% | [4] -45% | [5] -10.2% | [6] 1.8%

O=C(CCC1CCCCC1)OCC1CCCO1 (configuration not stated)
inactive: [1] 42.1% | [2] 20.9% | [3] 41.1% | [4] 3.75% | [5] 24.6% | [6] 48.1%

c1ccc2c(c1)C1c3ccccc3C2C2OC12 (configuration not stated)
inactive: [1] 14.2% | [2] 1.5% | [3] -4% | [4] -2.9% | [5] -10.1% | [6] 34.4%

CC1(C)CNC[C@](C)(OCc2ccccc2)N1
inactive: [1] -24.4% | [2] -29.1% | [3] -11.3% | [4] 11.2% | [5] 10.9% | [6] -4.7%

CC(C)(N)CNCC(C)(C)N
inactive: [1] 6.9% | [2] -3.65% | [3] -0.2% | [4] -5.8% | [5] -0.45% | [6] -2.1%

CCOC(=O)C(NC(=O)c1ccccc1)(C(=O)OCC)c1ccccn1
inactive: [1] 8.55% | [2] -13.5% | [3] 9.65% | [4] 18.8% | [5] 9.6% | [6] 22.6%

CCCCNc1ncnc2c1cnn2-c1ccccc1
inactive: [1] 7% | [2] -1% | [3] 3.2% | [4] -26.9% | [5] -4.75% | [6] 0%

C[Si](C)(OCCS(=O)(=O)O)C1S(=O)(=O)OCCOS1(=O)=O
inactive: [1] -18.7% | [2] -21.4% | [3] -12.9% | [4] 8.6% | [5] -16.8% | [6] -18.4%

O=C(Nc1cc(Cl)ccc1Cl)c1ccccc1Cl
inactive: [1] 2.9% | [2] -6.7% | [3] 14.8% | [4] 8.85% | [5] 19.9% | [6] 20.5%

CN(C)C(=O)c1cccnc1
inactive: [1] 0.25% | [2] -4.25% | [3] -4.8% | [4] 27.1% | [5] -18.2% | [6] -2.35%

Source: PubChem BioAssay (NCI)
